The supplement of paper PMC11732987, “Enantioselective OTUD7B fragment discovery through chemoproteomics screening and high-throughput optimisation” (Communications Chemistry, 2025)

Key:
Experiment in all cases: log2 ratio of Biotin-Ahx-Ub-VS probe labelling (fragment/DMSO); higher = less target engagement (more negative = stronger competition), active = hit call of the paper (q ≤ 0.05, log2 ratio ≤ -1)
Settings in all cases: compound concentration: 200 uM; treatment time: 3 h
[1] = molecular target: T1, USP19 (UniProt O94966)
T1 sequence (whole entry): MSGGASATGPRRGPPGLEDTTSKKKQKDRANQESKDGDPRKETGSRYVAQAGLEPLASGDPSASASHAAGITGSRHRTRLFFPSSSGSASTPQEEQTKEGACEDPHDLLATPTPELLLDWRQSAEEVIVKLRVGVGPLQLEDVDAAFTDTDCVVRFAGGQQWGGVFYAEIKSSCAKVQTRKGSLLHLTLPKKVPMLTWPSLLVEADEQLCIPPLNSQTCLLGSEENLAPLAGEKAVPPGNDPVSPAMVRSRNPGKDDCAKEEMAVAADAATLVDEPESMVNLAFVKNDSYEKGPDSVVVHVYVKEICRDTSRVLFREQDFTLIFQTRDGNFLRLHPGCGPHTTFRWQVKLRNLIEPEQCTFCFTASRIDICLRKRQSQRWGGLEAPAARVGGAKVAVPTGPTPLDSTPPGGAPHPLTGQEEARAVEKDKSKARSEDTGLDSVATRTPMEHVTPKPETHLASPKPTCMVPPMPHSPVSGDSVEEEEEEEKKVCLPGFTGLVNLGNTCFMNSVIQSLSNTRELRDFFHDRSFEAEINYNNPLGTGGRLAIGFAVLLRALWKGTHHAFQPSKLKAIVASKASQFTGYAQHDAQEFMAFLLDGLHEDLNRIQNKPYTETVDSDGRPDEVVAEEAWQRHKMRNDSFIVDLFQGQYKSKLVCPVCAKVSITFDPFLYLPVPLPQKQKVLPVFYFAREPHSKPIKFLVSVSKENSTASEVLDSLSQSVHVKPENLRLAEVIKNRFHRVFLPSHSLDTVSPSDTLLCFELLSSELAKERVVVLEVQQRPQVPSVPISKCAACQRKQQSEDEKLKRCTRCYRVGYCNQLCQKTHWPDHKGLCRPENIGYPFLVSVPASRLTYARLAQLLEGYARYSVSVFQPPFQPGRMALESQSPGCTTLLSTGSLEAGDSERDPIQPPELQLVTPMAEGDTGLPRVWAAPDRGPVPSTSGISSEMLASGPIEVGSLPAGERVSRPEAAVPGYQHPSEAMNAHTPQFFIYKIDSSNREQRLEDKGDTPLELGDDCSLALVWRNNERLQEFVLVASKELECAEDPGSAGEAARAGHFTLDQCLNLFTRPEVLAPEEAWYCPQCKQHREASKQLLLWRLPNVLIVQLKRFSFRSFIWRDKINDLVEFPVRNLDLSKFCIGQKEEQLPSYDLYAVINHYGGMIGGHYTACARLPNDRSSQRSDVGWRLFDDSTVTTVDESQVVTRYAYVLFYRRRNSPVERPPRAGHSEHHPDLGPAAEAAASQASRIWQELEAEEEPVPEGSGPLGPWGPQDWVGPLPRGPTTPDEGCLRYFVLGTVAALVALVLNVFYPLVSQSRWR
Summary of the method: (§1)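 Labelled DUBs from HEK293T lysate were NeutrAvidin-enriched, digested with LysC and trypsin, and run by diaPASEF LC-MS/MS. Before that, each 495 µg sample in Tris/CHAPS/IGEPAL buffer with protease inhibitors was treated in triplicate with fragment at 200 µM or vehicle for 3 h, then with Biotin-Ahx-Ub-VS at 0.5 µM final for 1 h. Values are average log2 ratios of fragment over vehicle by unpaired t-test, based on global-median-normalised Spectronaut label-free quantities from proteins with ≥2 unique peptides.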

[2] = molecular target: USP24 (UniProt Q9UPU5)
Summary of the method: as §1

[3] = molecular target: T2, USP25 (UniProt Q9UHP3)
T2 sequence (whole entry): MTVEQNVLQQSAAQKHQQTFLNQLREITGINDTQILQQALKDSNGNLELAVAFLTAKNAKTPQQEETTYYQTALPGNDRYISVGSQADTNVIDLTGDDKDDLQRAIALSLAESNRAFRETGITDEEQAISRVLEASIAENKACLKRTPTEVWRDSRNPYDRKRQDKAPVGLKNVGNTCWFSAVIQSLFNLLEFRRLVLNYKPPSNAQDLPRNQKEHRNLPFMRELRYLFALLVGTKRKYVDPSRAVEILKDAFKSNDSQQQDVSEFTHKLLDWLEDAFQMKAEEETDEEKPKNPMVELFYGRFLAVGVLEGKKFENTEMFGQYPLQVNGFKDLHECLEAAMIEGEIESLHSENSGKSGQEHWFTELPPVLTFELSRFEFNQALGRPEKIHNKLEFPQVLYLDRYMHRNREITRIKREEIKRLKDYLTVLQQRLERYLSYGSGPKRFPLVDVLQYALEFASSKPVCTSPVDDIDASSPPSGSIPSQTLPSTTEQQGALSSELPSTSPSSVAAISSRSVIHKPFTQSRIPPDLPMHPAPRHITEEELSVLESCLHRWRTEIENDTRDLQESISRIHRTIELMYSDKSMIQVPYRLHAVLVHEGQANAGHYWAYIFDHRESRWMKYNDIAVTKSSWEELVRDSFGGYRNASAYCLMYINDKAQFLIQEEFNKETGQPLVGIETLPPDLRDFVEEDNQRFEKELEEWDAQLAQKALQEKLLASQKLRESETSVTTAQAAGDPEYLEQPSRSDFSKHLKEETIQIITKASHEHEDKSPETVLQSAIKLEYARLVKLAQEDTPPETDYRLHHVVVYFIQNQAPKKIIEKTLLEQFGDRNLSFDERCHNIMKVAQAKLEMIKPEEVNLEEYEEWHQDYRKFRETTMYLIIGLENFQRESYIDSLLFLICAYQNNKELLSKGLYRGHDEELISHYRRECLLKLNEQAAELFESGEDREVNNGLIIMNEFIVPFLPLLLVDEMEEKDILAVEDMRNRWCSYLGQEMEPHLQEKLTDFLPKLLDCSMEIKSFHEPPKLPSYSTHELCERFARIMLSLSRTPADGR
Summary of the method: as §1

[4] = molecular target: T3, USP28 (UniProt Q96RU2)
T3 sequence (whole entry): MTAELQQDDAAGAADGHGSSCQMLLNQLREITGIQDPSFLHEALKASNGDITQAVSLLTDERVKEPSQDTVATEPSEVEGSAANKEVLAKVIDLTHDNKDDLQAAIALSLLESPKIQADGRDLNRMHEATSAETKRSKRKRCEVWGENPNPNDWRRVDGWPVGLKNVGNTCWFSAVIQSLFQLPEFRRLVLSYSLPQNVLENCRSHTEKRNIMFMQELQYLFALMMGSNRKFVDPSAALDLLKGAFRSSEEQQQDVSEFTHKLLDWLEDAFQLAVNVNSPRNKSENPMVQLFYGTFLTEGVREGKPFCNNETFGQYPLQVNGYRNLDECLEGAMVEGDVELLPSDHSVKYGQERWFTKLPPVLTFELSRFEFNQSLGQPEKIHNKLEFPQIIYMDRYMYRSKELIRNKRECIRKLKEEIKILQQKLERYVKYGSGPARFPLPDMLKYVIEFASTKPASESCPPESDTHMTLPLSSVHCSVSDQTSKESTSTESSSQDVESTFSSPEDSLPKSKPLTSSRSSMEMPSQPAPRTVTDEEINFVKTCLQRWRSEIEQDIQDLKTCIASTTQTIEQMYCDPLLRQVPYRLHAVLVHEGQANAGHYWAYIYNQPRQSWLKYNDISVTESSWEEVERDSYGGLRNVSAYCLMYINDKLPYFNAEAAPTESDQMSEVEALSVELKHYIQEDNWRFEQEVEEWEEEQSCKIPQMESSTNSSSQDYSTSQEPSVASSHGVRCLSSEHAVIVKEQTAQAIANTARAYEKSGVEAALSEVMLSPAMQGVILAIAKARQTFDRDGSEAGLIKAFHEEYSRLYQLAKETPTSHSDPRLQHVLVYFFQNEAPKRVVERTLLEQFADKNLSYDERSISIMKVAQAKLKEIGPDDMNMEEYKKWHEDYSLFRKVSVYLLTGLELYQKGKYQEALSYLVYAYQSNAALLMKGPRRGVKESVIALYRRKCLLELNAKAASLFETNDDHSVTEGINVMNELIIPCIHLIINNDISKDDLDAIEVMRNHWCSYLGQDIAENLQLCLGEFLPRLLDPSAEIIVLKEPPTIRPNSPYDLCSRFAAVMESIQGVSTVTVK
Summary of the method: as §1

Measured: log2 ratio of Biotin-Ahx-Ub-VS probe labelling

Chain of USP24 (Q9UPU5 whole entry): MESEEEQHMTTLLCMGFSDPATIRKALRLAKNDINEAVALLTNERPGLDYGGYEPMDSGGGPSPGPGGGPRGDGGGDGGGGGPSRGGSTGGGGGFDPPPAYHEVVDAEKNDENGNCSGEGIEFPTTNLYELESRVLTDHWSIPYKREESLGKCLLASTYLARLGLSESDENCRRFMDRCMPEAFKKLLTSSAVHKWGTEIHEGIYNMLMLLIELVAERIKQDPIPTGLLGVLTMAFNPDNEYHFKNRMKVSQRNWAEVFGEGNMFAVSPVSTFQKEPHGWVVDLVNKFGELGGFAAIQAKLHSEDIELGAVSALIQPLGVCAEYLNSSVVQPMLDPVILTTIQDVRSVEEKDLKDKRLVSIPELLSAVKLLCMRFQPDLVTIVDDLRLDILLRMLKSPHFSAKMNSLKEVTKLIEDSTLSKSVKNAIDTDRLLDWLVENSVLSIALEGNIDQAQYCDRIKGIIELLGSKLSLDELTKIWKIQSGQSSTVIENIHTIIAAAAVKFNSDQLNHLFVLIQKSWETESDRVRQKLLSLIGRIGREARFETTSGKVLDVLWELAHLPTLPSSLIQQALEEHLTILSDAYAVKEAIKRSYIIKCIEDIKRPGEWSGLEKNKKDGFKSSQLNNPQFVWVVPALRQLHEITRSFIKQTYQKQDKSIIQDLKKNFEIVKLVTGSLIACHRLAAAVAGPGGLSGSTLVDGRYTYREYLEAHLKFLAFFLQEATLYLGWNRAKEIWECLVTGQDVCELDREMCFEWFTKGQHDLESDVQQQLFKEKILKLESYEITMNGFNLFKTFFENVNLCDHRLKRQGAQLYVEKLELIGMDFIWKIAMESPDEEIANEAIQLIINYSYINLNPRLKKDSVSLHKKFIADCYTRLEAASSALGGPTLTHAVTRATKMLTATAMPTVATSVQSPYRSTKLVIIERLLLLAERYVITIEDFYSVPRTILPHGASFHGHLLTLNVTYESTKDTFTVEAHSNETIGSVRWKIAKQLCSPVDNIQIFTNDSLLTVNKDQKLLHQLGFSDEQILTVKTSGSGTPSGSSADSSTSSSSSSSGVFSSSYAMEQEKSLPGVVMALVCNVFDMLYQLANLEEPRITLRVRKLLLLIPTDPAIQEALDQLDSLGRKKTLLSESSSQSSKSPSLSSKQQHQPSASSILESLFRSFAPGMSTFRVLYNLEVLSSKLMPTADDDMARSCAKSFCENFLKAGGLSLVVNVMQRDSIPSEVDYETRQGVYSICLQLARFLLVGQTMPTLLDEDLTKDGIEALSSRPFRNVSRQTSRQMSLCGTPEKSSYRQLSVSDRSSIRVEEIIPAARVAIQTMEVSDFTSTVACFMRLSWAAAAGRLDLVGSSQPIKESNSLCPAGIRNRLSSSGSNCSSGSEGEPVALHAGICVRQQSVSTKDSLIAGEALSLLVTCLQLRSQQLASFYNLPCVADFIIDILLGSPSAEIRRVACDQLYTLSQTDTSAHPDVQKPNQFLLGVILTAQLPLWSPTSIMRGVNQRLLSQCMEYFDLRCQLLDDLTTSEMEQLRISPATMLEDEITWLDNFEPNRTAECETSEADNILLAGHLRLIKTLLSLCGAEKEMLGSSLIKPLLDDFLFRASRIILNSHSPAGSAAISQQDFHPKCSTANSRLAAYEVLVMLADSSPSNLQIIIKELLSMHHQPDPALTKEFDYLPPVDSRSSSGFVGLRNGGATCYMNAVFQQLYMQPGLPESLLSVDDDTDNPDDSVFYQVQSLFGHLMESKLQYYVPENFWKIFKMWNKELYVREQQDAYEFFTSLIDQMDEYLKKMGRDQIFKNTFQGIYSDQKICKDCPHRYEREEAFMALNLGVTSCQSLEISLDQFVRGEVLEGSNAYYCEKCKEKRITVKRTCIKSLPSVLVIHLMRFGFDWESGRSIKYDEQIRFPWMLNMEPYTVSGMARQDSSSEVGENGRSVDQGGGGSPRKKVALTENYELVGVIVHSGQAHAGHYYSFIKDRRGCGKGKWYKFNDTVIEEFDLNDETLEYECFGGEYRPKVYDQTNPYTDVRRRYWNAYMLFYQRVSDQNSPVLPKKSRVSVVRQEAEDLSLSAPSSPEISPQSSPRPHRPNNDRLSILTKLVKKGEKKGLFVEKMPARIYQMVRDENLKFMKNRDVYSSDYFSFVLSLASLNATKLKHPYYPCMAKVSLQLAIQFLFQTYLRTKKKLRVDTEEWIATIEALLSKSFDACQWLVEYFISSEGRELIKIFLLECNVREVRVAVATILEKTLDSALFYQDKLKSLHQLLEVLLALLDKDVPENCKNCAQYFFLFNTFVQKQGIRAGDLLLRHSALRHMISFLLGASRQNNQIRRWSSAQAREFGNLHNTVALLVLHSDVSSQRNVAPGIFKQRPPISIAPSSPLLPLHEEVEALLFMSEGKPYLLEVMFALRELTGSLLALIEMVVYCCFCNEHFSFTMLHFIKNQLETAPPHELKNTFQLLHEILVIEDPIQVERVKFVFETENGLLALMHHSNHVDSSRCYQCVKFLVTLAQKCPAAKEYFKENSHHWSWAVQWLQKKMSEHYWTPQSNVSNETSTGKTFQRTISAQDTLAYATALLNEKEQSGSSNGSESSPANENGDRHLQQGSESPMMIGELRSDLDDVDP

O=C(CCl)N1CCC(=C(F)CO)C1
inactive: [1] -0.052 | [2] 0.183 | [3] 0.0707 | [4] -0.149
